Data from publication PMC4552634, “A New Set of Chemical Starting Points with Plasmodium falciparum Transmission-Blocking Potential for Antimalarial Drug Discovery” (PLoS ONE, 2015).
In all, about 13,000 compounds went through this assay and about 3,200 (25%) showed an effect of 50% or more. This is one part of the list.

System: P. falciparum stage V gametocytes
Design: BacTiter-Glo ATP luminescence viability of purified stage V gametocytes in 384-well plates, per cent inhibition versus DMSO
Settings: 48 h, 5 µM; inhibitor

SMILES	% Inhibition [%]
O=C(NNC(=O)c1ccc(CN2CCC(c3nc4ccccc4[nH]3)CC2)cc1)Nc1ccc(Oc2ccccc2)cc1 [TCMDC-135310]	0.2458
COc1ccc2nc3cc(Cl)ccc3c(NCc3ccccc3)c2c1.Cl [TCMDC-137663]	-68.8
O=C(Nc1cccc(-c2cccc(CN3CCCC3)c2)c1)c1ccc(Cl)cc1 [TCMDC-132654]	19.28
Cc1ccc(NC(=O)c2ccc(CN3CCCN(CCC(C)C)CC3)cc2)cc1F [TCMDC-136410]	-21.57
CCCNCCc1ccc(NS(=O)(=O)c2cccc(-c3ccc(Cl)cc3)c2)cc1 [TCMDC-141448]	32.49
Cc1cccc(C)c1CNc1ccnc2cc(C#N)ccc12 [TCMDC-132170]	2.762
COc1ccc(NC(=O)N2CCCN(CCCCCNC(=O)/C=C/c3ccc(Cl)cc3)CC2)cc1Cl [TCMDC-136103]	-49.97
CCN(CC)CCN(Cc1ccc(-c2ccc(C(F)(F)F)cc2)cc1)C(=O)Cn1c(CCc2cccc(F)c2F)cc(=O)c2c1CCCC2 [TCMDC-141327]	62.98
CCOc1cc(CC)ccc1C1CCN(CCCCNC(=O)c2ccc(NC(=O)c3ccc(Cl)cc3)cc2)CC1 [TCMDC-138317]	61.4
Cc1cc(N[C@@H](C)C(=O)Nc2ccccc2)nc(NCCc2ccc(F)cc2)n1 [TCMDC-134798]	30.85
O=C(O)C1CC(=O)N(c2ccc(Cl)cc2)C1 (stereo not drawn) [TCMDC-125862]	2.166
N#Cc1cccc(NC(=O)Nc2ccc3c(c2)CCN(C2CCC2)CC3)c1 [TCMDC-136005]	22.54
CCOc1ccc(-c2nonc2NC(=O)c2ccccc2F)cc1OCC [TCMDC-125206]	57.11
O=c1[nH]ccc2nc(N[C@@H]3CCNC3)nc(Nc3cc(Cl)cc(Cl)c3)c12 [TCMDC-135052]	102.4
COc1ccc(-c2cccc(NC(=O)c3cccc(C#N)c3)c2)cc1CN1CCN(C)CC1 [TCMDC-132624]	71.95
CCC(CC)C(CC(=O)NC(C)(C)CCc1ccccc1OC)Nc1ccc(C#N)c2ccccc12 (centres unmarked) [TCMDC-132308]	3.423
CCCCCCNc1cc(C)nc(/N=C(\N)Nc2cccc(C(F)(F)F)c2)n1 [TCMDC-138510]	79.07
CCOc1cc(C)ccc1C1CCN(CCCCNC(=O)c2nc(-c3ccc(C(F)(F)F)cc3)[nH]c2C)CC1 [TCMDC-138585]	-10.92
COc1ccc(CNC(=O)Nc2cc3cc(-c4ccc(CN5CCCC5)cc4)ccc3n3c(C)nnc23)cc1 [TCMDC-136720]	98.19
Cc1nc(-c2ccc(C#N)cc2)sc1C(=O)NCCCCN1CCC(c2ccc3c(c2OCCO)CCCC3)CC1 [TCMDC-138879]	11.85
NC(=O)c1sc(-n2cnc3ccc(OCC4CCNCC4)cc32)cc1OCc1ccccc1C(F)(F)F [TCMDC-135173]	107

SMILES	% Inhibition [%]
O=C(CCOc1ccccc1)NCC1CCCO1 (stereo not drawn) [TCMDC-123513]	13.36
CCN(CC)CCCCNc1cc(-c2[nH]c(C(C)(C)C)nc2-c2ccc3cc(OC)ccc3c2)ccn1 [TCMDC-141246]	101.1
CC(CON1C(N)=NC(N)=NC1(C)C)Cc1ccc(Cl)cc1Cl (centres unmarked) [TCMDC-131712]	20.42
CC(=O)Nc1ccc(CN2CCC(N(C)c3cc(NC(=O)c4ccc(F)cc4)ccn3)CC2)cc1 [TCMDC-134983]	-11.33
OC(CNc1ccnc(Nc2cccc(Cl)c2)n1)c1ccccc1C(F)(F)F (centres unmarked) [TCMDC-136578]	-37.8
Cc1[nH]c(C)c([N+](=O)[O-])c(=O)c1-c1ccc(Oc2ccccc2)cc1 [TCMDC-135779]	22.46
CCn1c(-c2nonc2N)nc2c(-c3cccc(NC(=O)Nc4ccccc4Cl)c3)ncc(OCCCN)c21 [TCMDC-136192]	107.4
CC(Sc1n[nH]c(-c2cccs2)n1)C(=O)c1c[nH]c2ccccc12 (centres unmarked) [TCMDC-125010]	53.42
COc1ccc(NC(=O)Nc2ccc(-c3ccccc3)cc2Cl)cc1N1CCN(C)CC1 [TCMDC-139137]	-40.38
COc1ccc(NC(=O)[C@H](Cc2ccccc2)Nc2cc(C)nc(NCCc3ccc(F)cc3)n2)cc1 [TCMDC-134786]	103.7
CO/C(=C\C=C\c1cc2cc(Cl)c(Cl)cc2[nH]1)C(=O)NC1CC2CCCC(C1)N2C (centres unmarked) [TCMDC-139067]	19.33
O=C(Nc1cccc(-c2ccc(-c3nc4ccc(C(F)(F)F)cc4[nH]3)cc2)c1)c1ccoc1 [TCMDC-136848]	-29.98
Cc1nc2nc(N)nc(N)c2c(C)c1Cc1ccccc1I [TCMDC-137243]	-2.242
CC1(C)OC[C@]2(C)[C@@H](CC[C@]3(C)C4=CC(=O)CCC4CC[C@@H]23)O1 (stereo partly drawn) [TCMDC-137379]	35.88
Cn1cnc2c(SCc3ccccc3OCc3ccccc3)ncnc21 [TCMDC-136495]	-28.48
Cc1cccc2[nH]c(-c3ccc(-c4cccc(NC(=O)c5cnccc5C(F)(F)F)c4)cc3)nc12 [TCMDC-137117]	-14.87
O=C(Nc1ccc([N+](=O)[O-])cc1Cl)c1cc2ccccc2cc1O [TCMDC-123517]	12.28
COc1cc2ccccc2c(CNCCCCCCNCc2c(OC)c(OC)cc3ccccc23)c1OC [TCMDC-137795]	103.3
CC1(C)N=C(N)N=C(N)N1OCc1cc(Cl)cc2c1OCOC2 [TCMDC-131577]	12.67
Oc1ccc(CCNCCCCCCNCCCc2ccc(Cl)cc2)cc1O [TCMDC-131264]	107.9
